A selection: hits, their analogues and other compounds. The true share with any hit is near 8%.
LASV entry inh – qHTS for Inhibitors of binding or entry into cells for Lassa Virus. Lassa virus pseudotype entry inhibition, cell reporter. Potency, µM (titrated, usually from 37.9 µM), for the others: top-dose activity change, negative = inhibition, hits mostly inhibitors. hit rate 1.2% among 300,000; calls by dose curve; tested in HEK293 cells; note: potency is the fitted concentration of half-maximal effect; % is set by controls: 0 for no effect and ±100 for the full control effect; nearly all actives have a fitted effect of over 50% in size
HCV inhibitor – qHTS Assay for Inhibitors of Hepatitis C Virus (HCV); Huh7.5.1 HCVcc-Cre infection, luciferase reporter, 44 h; Potency, µM (series often up to 41.8 µM), inactives show at the highest dose activity change, negative = inhibition, hits mostly inhibitors; hit rate 3.4% among 340,000; active = well fitted inhibition curve with a large enough effect; inconclusive = small, poorly fitted or top-dose-only effect, or another doubt; inactive = no such curve, though single readings can be large or run the other way; note: potency is the fitted concentration of half-maximal effect; % is set by controls: 0 for no effect and ±100 for the full control effect
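HCVcc-Cre virus at an moi near 0.5 was added right after compound to cells cultured 4 h from seeding (1,000 cells/well). Luciferase activity was determined 44 h later, 15 min after substrate addition at RT.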
HCMV antiviral – qHTS Assay for inhibitors of the human cytomegalovirus (HCMV); HFF cells, HCMV-luciferase reporter, 72 h; active compounds read low; activity change, negative = inhibition, % at 57.5 µM; hit rate 4.5% among 410,000; AID 1259415, 2018; in the data active = activity change below about -60%; inconclusive = no clear call, values can overlap the other calls; inactive = above about -39%; note: % is set by controls: 0 for no effect and ±100 for the full control effect
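Steps: HFFs plated, 16 h 37C; compounds added; HCMV-luciferase added to MOI 1 PFU/cell; 72 h 37C; OneGlo reagent, 5 min room temperature; luminescence read, normalized to controls.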
SARS PLpro yeast-1 – qHTS of Yeast-based Assay for SARS-CoV PLP. S. cerevisiae expressing SARS-CoV PLpro, growth rescue. hit rate 0.19% among 330,000. AID 485353, 2010. Potency, µM (doses to about 32.9 µM), for the others: at the top dose activity, positive = growth rescue, hits mostly activators; calls by dose curve; note: potency is the fitted concentration of half-maximal effect; 0% is about no effect; nearly all actives have a fitted effect of over 55% in size
Marburg entry inh – qHTS for inhibitors of binding or entry into cells for Marburg Virus | Marburg virus pseudotyped entry inhibition, cell reporter | Potency, µM (series often up to 37.8 µM), for inactives: top-dose activity change, negative = inhibition, most hits filed as inhibitors | hit rate 1.8% among 300,000 | AID 540276, 2011; calls by dose curve; tested in HEK293 cells; note: potency is the fitted concentration of half-maximal effect; % is set by controls: 0 for no effect and ±100 for the full control effect
FMDV inh – High Throughput Screening for Foot and Mouth Disease Virus Antivirals; FMDV antiviral cell-based qHTS; Potency, µM (doses to about 57.9 µM), for inactives: top-dose activity change, negative = inhibition, hits mostly inhibitors; hit rate 1.2% among 410,000; AID 1159524, 2015; calls by dose curve; tested in HEK293T cells; note: read-out not given here; potency is the fitted concentration of half-maximal effect; % is set by controls: 0 for no effect and ±100 for the full control effect; nearly all actives have a fitted effect of over 45% in size
SARS PLpro yeast-2 – qHTS of Yeast-based Assay for SARS-CoV PLP: Hit Validation. yeast expressing SARS-CoV PLpro, growth phenotype rescue. AID 652038, 2013. calls only. shares compounds with SARS PLpro yeast-1. hit rate 19% among 1,000; call rule not given here
Numbers without * were called inactive; i = inactive; ? = inconclusive; · = no result given; + = active, no number; [ ] = dose if it differs, or a comment.

SMILES | LASV entry inh | HCV inhibitor | HCMV antiviral | SARS PLpro yeast-1 | Marburg entry inh | FMDV inh | SARS PLpro yeast-2
CCCCN(C(=O)CSc1nnc(-c2ccc(OC)cc2)n1CC)c1c(N)n(Cc2ccccc2)c(=O)[nH]c1=O | ? | ? | -3.1 | ? | 18.7%[46.1 µM] | 21.4% | i
Clc1nc2sccn2c1/C=N/n1cnc2ccccc21 | 27.0% | ? | 89.5 | ? | -8.6% | · | i
CCCCNC(=O)C1c2cc(OC)c(OC)cc2C(=O)N(C)C1c1cccs1 (centres undefined) | 4.4%[46.1 µM] | 0.1% | -11.9 | -1.7% | 6.7%[46.1 µM] | 0.1% | ·
Cn1c(=O)c(NCCc2ccccc2)c2c3c(cccc31)C(=O)c1ccccc1-2 | -0.9% | ? | -9.7 | -11.0% | -12.1% | 0.0% | ·
COc1cc(/C=N/n2c(SC)nnc(C(C)(C)C)c2=O)ccc1O | -7.7% | 2.8% | -5.9 | 15.8µM* | 2.7% | -9.2% | i
O=C(O)CCC(=O)Nc1ccccc1C(=O)NCCc1ccccc1 | 18.3% | 22.7% | 71.5 | 3.98µM* | ? | 22.9% | i
O=C(CCN1CCN(C(c2ccccc2)c2ccccc2)CC1)N/N=C/c1ccc(O)cc1O | ? | 7.94µM* | 35.4 | 4.47µM* | ? | -23.1% | i
Nc1nccc(SCc2ccc(Cl)cc2Cl)n1 | ? | -20.6% | -15.4 | · | -16.8% | -15.5% | ·
COc1ccccc1NC(=O)CSC1=Nc2ccccc2C2=NC(CCC(=O)NCc3cccs3)C(=O)N12 (centres undefined) | ? | · | -28.6 | · | · | ? | ·
COc1ccc(OC)c(-c2c3cc(O)c(=O)cc-3oc3cc(O)c(O)cc23)c1 | ? | -11.5% | · | ? | 20.6µM* | -26.4% | +
Nc1nonc1C(=O)N/N=C/c1cc(Br)ccc1O | ? | 11.2µM* | -8.1 | ? | ? | 43.6% | +
O=C1CC(c2nc3ccccc3n2CCCOc2ccccc2)CN1c1ccc(F)cc1 (centres undefined) | -27.2%[46.1 µM] | · | -24.8 | · | 1.5%[46.1 µM] | ? | ·
CCN(CC)S(=O)(=O)c1cccc(NC(=O)/C=C/c2cccc([N+](=O)[O-])c2)c1 | ? | 6.31µM* | -85.0* | 20µM* | ? | 17.8µM* | ?
COc1ccc(/C=N/NC(N)=S)cc1OC(=O)c1ccccc1 | 0.0% | 3.1% | 7.6 | 11.2µM* | ? | -5.9% | i
CCOc1ccccc1-c1c2cc(O)c(=O)cc-2oc2cc(O)c(O)cc12 | ? | -16.5% | · | 11.2µM* | ? | ? | +
CC(C)c1ccc(S(=O)(=O)c2nnn3c2nc(NC2CCCC2)c2sccc23)cc1 | 1.5%[46.1 µM] | · | 31.6 | · | · | 0.5% | ·
CCOc1ccc(OCCC(=O)N(CCCOC)c2c(N)n(Cc3ccccc3)c(=O)[nH]c2=O)cc1 | -22.4% | ? | -23.2 | ? | 12.3%[46.1 µM] | -0.1% | i
Cc1ccccc1C(=O)Nc1ccc2nc(SCC(=O)N3CCc4ccccc43)sc2c1 | ? | · | -6.9 | · | ? | -12.8% | ·
Cc1nn(Cc2ccccc2)c(C)c1/C=N/NC(=O)CNc1cccc(C(F)(F)F)c1 | · | ? | 37.0 | 11.2µM* | · | -25.3% | i
O=C(COC(=O)c1cccnc1Cl)NC1CCCCCC1 | -1.9%[46.1 µM] | -1.0% | -21.9 | 3.16µM* | -9.6%[46.1 µM] | 20.9% | i
CC1CSc2ccccc2NC1=S (centres undefined) | 7.9% | 8.1% | -17.0 | 10µM* | 0.0% | 46.4% | +
COc1ccc2c(c1)C(n1c(C)ccc1C)C(=O)N2Cc1ccc(Cl)nc1 (centres undefined) | · | · | -8.7 | · | · | · | ·
Cc1ccc(CSc2ccc3nnc(-c4cccnc4)n3n2)cc1 | 3.0% | 9.0% | 122.9 | 9.3% | 3.8% | ? | ·
COc1cc2nc(CN3C(=O)c4ccccc4C3=O)oc(=O)c2cc1OC | 1.8% | 5.6% | -19.6 | 22.4µM* | 0.2% | -17.0% | i
Cc1cccc(OCCNc2cc(N3CCN(CCO)CC3)ccc2[N+](=O)[O-])c1 | 15.1% | ? | -3.2 | 12.6µM* | ? | 19.7% | i
COc1cccc(C(Nc2ccccn2)c2oc(CO)cc(=O)c2O)c1 (centres undefined) | 3.5% | 20.6% | 5.5 | 11.2µM* | -4.1% | -16.2% | i
CC(C)C(=O)Nc1cccc(C(=O)Nc2nnc(C(C)(C)C)s2)c1 | 17.7% | -29.1% | 31.4 | ? | 0.1% | 1.5% | i
CCCC1NC(=S)N(C2CCCCC2)C1=O (centres undefined) | 4.8% | 3.6% | 13.8 | 8.5% | -4.7% | -2.6% | ·

Screens (PubChem BioAssay)
